# Laboratory results reported in paper PMC5540273 (PLoS ONE, 2017).
# What was measured:
# Conditions in all cases: concentration: 1 μM, replicates: in singlicate; n = 1
# JNK3 = tested on: T1, JNK3
# T1 construct: gene MAPK10
# KIT-autoinhibited = tested on: KIT-autoinhibited
# KIT = tested on: KIT
# LATS1 = tested on: LATS1
# LATS2 = tested on: LATS2
# LCK = tested on: LCK
# LIMK1 = tested on: LIMK1
# LIMK2 = tested on: LIMK2
# LKB1 = tested on: T2, LKB1
# T2 construct: gene STK11
# LOK = tested on: T3, LOK
# T3 construct: gene STK10
# 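Also: KINOMEscan kinase panel screen.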
Compound,%Inh (JNK3) [%],%Inh (KIT-autoinhibited) [%],%Inh (KIT) [%],%Inh (LATS1) [%],%Inh (LATS2) [%],%Inh (LCK) [%],%Inh (LIMK1) [%],%Inh (LIMK2) [%],%Inh (LKB1) [%],%Inh (LOK) [%]
O=C(Nc1n[nH]c2nc(-c3ccco3)c(Br)cc12)C1CCN(Cc2ccccc2)C1.O=C(O)[C@H](O)[C@@H](O)C(=O)O (stereo not drawn) [SB-742034],13,7,22,0,0,5,0,0,37,0
CS(=O)(=O)CCNCc1nc(-c2ccc3ncnc(Nc4ccc(OCc5ccccc5)c(Cl)c4)c3c2)cs1.Cl [GW582764],0,0,1,0,0,17,0,0,0,0
FC(F)(F)c1ccccc1-c1cc(-c2c[nH]nc2-c2ccccn2)ccn1 [GW679396],40,0,3,0,0,17,0,0,11,0
CC[C@@H]1CO[C@H](C(=O)Nc2ccccc2)CN1c1cc(-c2ccc3c(N)n[nH]c3c2)nc(NC)n1 [GSK2376236],0,0,17,0,0,30,1,9,5,0
NS(=O)(=O)c1cccc(N/C=C2\C(=O)Nc3ccc(S(=O)(=O)Cc4c(Cl)cccc4Cl)cc32)c1 [GSK398099],7,0,15,41,22,13,7,28,0,0
Cc1ccccc1Cn1ccn2c(=O)cc(N3CCOCC3)nc12 [GSK2269905],1,1,14,0,0,16,18,0,0,0
COc1ccc(Nc2nccc(N3CCC(NC(=O)c4cc5ccccc5s4)C3)n2)cc1 (stereo not drawn) [GSK1379738],10,0,7,0,1,16,8,17,0,0
Cc1ccc(NC(=O)Nc2ccccc2)cc1-c1ccc(C(=O)Nc2ccncc2)cc1 [GSK1398471],8,0,99.7,0,0,35,18,0,0,25
O=C(Nc1n[nH]c2nc(-c3cccs3)c(Br)cc12)C1CC1 [SB-735297],9,0,5,11,3,16,26,0,0,18
CC(=O)c1c(C)c2cnc(Nc3ccn(C)n3)nc2n(C2CCCC2)c1=O,0,0,0,0,4,8,23,0,0,15
c1ccc(-c2ccnc3[nH]ccc23)cc1 [SB-693578],11,0,1,0,53,7,6,0,0,0
CC(C)c1ccc(O)cc1Nc1ccnc2ccc(C(F)(F)F)cc12 [GW482059],0,0,0,0,0,22,0,0,0,0
O=c1cc(N2CCOCC2)nc2n(Cc3ccccc3F)ccn12 [GSK2297428],0,0,7,0,0,28,0,1,5,0
CNc1nc(-c2ccc3c(N)n[nH]c3c2)cc(N2C[C@@H](C(=O)NC3CCCCC3)OC[C@H]2C)n1 [GSK2375584],0,7,20,0,15,19,8,24,0,0
O=c1cc(N2CCOCC2)nc2n(Cc3cccc(Cl)c3Cl)c3ccccc3n12 [GSK2299009],3,0,36,0,16,43,4,24,8,0
COc1cccc(NC(=O)Nc2ccc(C)c(-c3ccc(C(=O)Nc4ccncc4)cc3)c2)c1 [GSK1398474],26,0,99.8,0,5,43,11,8,0,0
Cc1ccc(NC(=O)Nc2ccccc2F)cc1-c1ccc(C(=O)Nc2ccncc2)cc1 [GSK1398477],0,5,99.6,0,2,68,36,15,0,33

Compound,%Inh (JNK3) [%],%Inh (KIT-autoinhibited) [%],%Inh (KIT) [%],%Inh (LATS1) [%],%Inh (LATS2) [%],%Inh (LCK) [%],%Inh (LIMK1) [%],%Inh (LIMK2) [%],%Inh (LKB1) [%],%Inh (LOK) [%]
Nc1nccc(-c2c(-c3ccc(F)cc3)ncn2C2CCN(Cc3ccccc3)CC2)n1 [SB-219980],95.4,0,0,13,0,0,13,0,36,18
CCn1c(-c2ccccc2)nc2cnccc21 [SB-733416],7,0,8,0,0,18,20,0,0,0
Fc1ccc(-c2nc[nH]c2-c2ccncc2)cc1 [SB-217360],98.6,21,0,0,0,25,0,0,0,16
COC(=O)c1cccc(NC(=O)NC2CCN(c3ccnc(Nc4ccc(F)cc4)n3)C2)c1 (stereo not drawn) [GSK1379725],17,0,44,0,0,0,0,0,0,0
Cn1cncc1C(=O)NC1CCN(c2ccnc(Nc3ccc(F)cc3)n2)C1 (stereo not drawn) [GSK1379717],13,0,17,25,0,4,0,2,0,0
COc1ccc(CSc2nnc(-c3ccc4ncsc4c3)o2)cc1C(F)(F)F,0,0,18,12,0,0,0,0,2,0
Cn1cnc2c(N)ncnc21 [SKF-97623],0,35,0,22,0,0,0,0,36,4
Cc1c(Cn2c(C)c(C)n3c(=O)cc(N4CCOCC4)nc23)cccc1C(F)(F)F [GSK2328680],0,0,9,86,1,18,8,4,18,0
COc1ccc(Nc2nccc(NCCNC(=O)Nc3cc(C)ccc3C)n2)cc1 [GSK1379899],0,0,0,0,0,26,0,0,0,0
COc1ccc2cc(-c3nc(-c4ccccc4C(C)C)[nH]c3-c3ccncc3)ccc2c1 [SB-660566],44,0,0,0,0,11,8,0,0,61
COc1cc2ncnc(Nc3cccc(Br)c3)c2cc1OC.Cl [GI230329],–,0,10,0,0,66,0,0,10,36
CCc1ccc(-c2ccc3c(c2)-c2n[nH]cc2S(=O)(=O)N3C)cc1,0,0,7,0,0,4,0,0,17,3
COC(=O)C(NC(=O)NC1CCN(c2ccnc(Nc3ccc(F)cc3)n2)C1)c1ccccc1 (stereo not drawn) [GSK1379712],0,5,29,13,5,18,17,10,15,0
CNCc1ccc2nc(NC(=O)c3ccc(C(C)(C)C)cc3)cn2c1,14,20,69,2,6,2,5,0,31,0
CCn1c(-c2c(N)noc2C)nc2cnccc21 [SB-737856],9,0,0,0,0,10,3,100,0,0
Cc1ccc(NC(=O)c2ccc(Cl)cc2)cc1-c1ccc(C(=O)Nc2ccncc2)cc1 [GSK1398467],0,0,99.4,0,0,68,0,3,0,0
Cc1c(Cn2c3ccccc3n3c(=O)cc(N4CCOCC4)nc23)cccc1C(F)(F)F [GSK2306394],4,0,7,0,0,11,0,3,0,0
